Source: PubChem BioAssay (NCATS)
Several values for one entry are separate records, joined by “and”; a condition that tells them apart may be missing. Equal values may be shown once. Records with an inconclusive call do not appear. Activity calls are given as the source filed them. The call rests on the fitted dose curve; in most records, active means well fitted inhibition curve with a large enough effect; inconclusive means small, poorly fitted or top-dose-only effect; inactive means flat fitted curve, though single readings scatter.

What was measured:
Experiment in all cases: Cytotoxic Profiling of Annotated Libraries Using Quantitative High-Throughput Screening (AID 1296008); further: nearly all actives have a fitted effect of over 60% in size
Settings in all cases: Five cell lines viability, CellTiter-Glo ATP luminescence, 48-72 h; max response: stronger effect = lower value
[1] = system: CRL-7250
Outline: (§1)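 Cytotoxicity was measured as CellTiter-Glo ATP luminescence, read after 10 min at room temperature. Compound treatment of the cells lasted 48 or 72 hr at 37 degrees Celsius in a qHTS format.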

[2] = system: HEK293
Outline: as §1

[3] = system: HaCat
Outline: as §1

[4] = system: KB-3-1
Outline: as §1

[5] = system: NIH3T3
Outline: as §1

Measured: max response
On the % scale 0 is the no-effect control and ±100 the full control effect.

CC(C)(O)C1CC=C(C(=O)OCC2OC(Oc3c(O)cc(C(=O)O)cc3O)C(O)C(O)C2O)CC1 (stereo not given)
inactive: [1] -4.71% | [2] | [3] -2.95% | [4] | [5]

C=C1C(=O)OC2/C=C(\C)CC/C=C(\C(=O)O)CC/C=C(\C)CCC12 (stereo not given)
inactive: [1] | [2] | [3] | [4] 5.52% | [5] 2.63%

C=CC(C)(O)CC/C=C(/C)C(=O)OC1C(OC2OCC(OC3OC(CO)C(O)C(O)C3O)C(OC3OCC(O)C(OC4OC(C)C(O)C(O)C4O)C3O)C2O)COC(OC(=O)C23CCC(C)(C)CC2C2=CCC4C5(C)CCC(OC6OC(CO)C(OC7OC(CO)C(O)C(OC8OCC(O)C(O)C8O)C7O)C(O)C6O)C(C)(C)C5CCC4(C)C2(C)CC3O)C1O (stereo not given)
inactive: [1] | [2] | [3] | [4] -5.7% | [5]

C=C(C(=O)O)C1CCC(C)C2CCC(=O)OC2(C)C1 (stereo not given)
inactive: [1] 4.24% | [2] | [3] | [4] 6.53% | [5] 0.163%

CC/C=C\C[C@H]1C(=O)C=C[C@@H]1CCCCCCCC(=O)O
inactive: [1] 4.76% | [2] | [3] | [4] -3.68% | [5]

O=c1c2cccnc2n(-c2cccc([N+](=O)[O-])c2)c(=O)n1Cc1ccncc1
inactive: [1] | [2] | [3] -29.4% | [4] | [5] -3.44%

CC1(C)CCC(C)(C)c2cc([C@@H](O)C(=O)Nc3ccc(C(=O)O)cc3F)ccc21
inactive: [1] -3.37% | [2] | [3] -6.8% | [4] | [5]

C[C@@H]1CCC2C(C)(C)[C@H](O)CC[C@]2(C)[C@@]12Cc1c(O)cc3c(c1O2)CN(CCO)C3=O (stereo not given in full)
inactive: [1] -2.75% | [2] | [3] 4.59% | [4] 3.58% | [5] 1.6%

COCC(=O)N1CCc2cc(-c3csc(NC(=O)c4cc(OC)cc(OC)c4)n3)ccc21
inactive: [1] | [2] | [3] -4% | [4] | [5]

C[C@@H]1O[C@@H](OC[C@H]2O[C@@H](OCCc3ccccc3)[C@H](O)[C@@H](O)[C@@H]2O)[C@H](O)[C@H](O)[C@H]1O
inactive: [1] -0.537% | [2] | [3] | [4] | [5] 4.11%

COc1cc(C[C@H]2COC(=O)[C@@H]2Cc2ccc(O)c(OC)c2)ccc1O
inactive: [1] | [2] | [3] | [4] -4.79% | [5]

CCOC(=O)c1ccnc(CNCC(=O)N(CC)CCN(C)C)c1
inactive: [1] 3.74% | [2] | [3] | [4] 5.64% | [5]

CC12CCC3c4ccc(O)cc4CCC3C1CCC2OC1OC(C(=O)O)C(O)C(O)C1O (stereo not given)
inactive: [1] | [2] | [3] 2.12% | [4] | [5] 1.3%

OC[C@H]1O[C@@H](Oc2ccc(O)c3cccc(O)c23)[C@H](O)[C@@H](O)[C@@H]1O
inactive: [1] | [2] | [3] -1.01% | [4] 3.57% | [5]

CC(C)c1ccc(CC(=O)N2CCC[C@@H](c3cccc(OC(C)(C)C(=O)O)c3)C2)cc1
inactive: [1] -8.91% | [2] | [3] | [4] | [5] -2.06%

CC(=O)O[C@@H]1C[C@]2(C)[C@@]3(CCC4[C@@]5(C)CC[C@H](O[C@@H]6O[C@H](C(=O)O)[C@@H](O)[C@H](O[C@@H]7O[C@H](CO)[C@H](O)[C@H](O)[C@H]7O[C@@H]7O[C@@H](C)[C@H](O)[C@@H](O)[C@H]7O[C@@H]7OC[C@](O)(CO)[C@H]7O)[C@H]6O[C@@H]6O[C@H](CO)[C@H](O)[C@H](O)[C@H]6O)C(C)(C)C5CC[C@]42C)O[C@@H](O)[C@]12C3CC(C)(C)[C@@H](OC(=O)/C=C/c1ccc(O)c(O)c1)[C@@H]2OC(=O)/C=C/c1ccccc1 (stereo not given in full)
inactive: [1] 3.23% | [2] | [3] | [4] | [5]

COCCN(C)Cc1ccc2nc3sc(C(=O)N(C)C4CCCCC4)cn3c2c1
inactive: [1] | [2] | [3] -3.7% | [4] | [5] -0.706%

COC(=O)C1C(CC(C)=O)C=CC(O)C12Oc1cc(C)cc(O)c1C2=O (stereo not given)
inactive: [1] -4.03% | [2] | [3] | [4] 4.45% | [5] 3.58%

CC(=C/C(=O)O)/C=C/[C@]1(O)[C@@]2(C)CO[C@]1(C)C[C@H](O[C@@H]1O[C@H](CO)[C@@H](O)[C@H](O)[C@H]1O)C2
inactive: [1] 1.76% | [2] | [3] | [4] 0.594% | [5] -8.59%

COC1C2=C(COC2=O)C2(C)CCCC(C)(CO)C2C1OC(=O)c1ccccc1 (stereo not given)
inactive: [1] | [2] | [3] -2.64% | [4] | [5]

c1nc(NC2CCCCCC2)c2cc(CNC[C@H]3CCCO3)sc2n1
inactive: [1] | [2] | [3] -3.62% | [4] -9.77% | [5] 3.78%

CC1CCC2C(C)(C)C(O)CCC2(C)C12Cc1c(O)cc3c(c1O2)CN=C3N (stereo not given)
inactive: [1] -3.95% | [2] | [3] 3.03% | [4] 2.69% | [5]

CC(NC(=O)CC(=O)O)c1nc2ccccc2c(=O)[nH]1 (stereo not given)
inactive: [1] -1.93% | [2] | [3] | [4] | [5]

COC(=O)C1=CO[C@@H](O[C@@H]2O[C@H](CO[C@@H]3O[C@H](COC(=O)/C=C/c4ccc(O)cc4)[C@@H](O)[C@H](O)[C@H]3O)[C@@H](O)[C@H](O)[C@H]2O)[C@@H]2C(CO)=CC[C@H]12
inactive: [1] 4.68% | [2] | [3] 0.423% | [4] 6.83% | [5] 0.0703%

CNC(=O)Nc1ccc(OC)c(NC(=O)NC(=O)c2cc(F)c(F)cc2Cl)c1
inactive: [1] -5.98% | [2] | [3] | [4] 0.332% | [5]

COc1ncc(-c2ccc3c(Nc4cc(Oc5cc(F)cc(F)c5)cc(C(=O)O)c4)c(S(=O)(=O)NC4CC4)cnc3c2)c(OC)n1
inactive: [1] -7.5% and -5.78% | [2] 0.563% and -20.6% | [3] -12% and 2.17% | [4] | [5] 3.25% and -1.23%

CC(=O)c1c(O)cc2c(c1C)C(=O)CC(O)C2 (stereo not given)
inactive: [1] 4.51% | [2] | [3] 1.58% | [4] 9.72% | [5] 1.74%

CCOc1nc2cccc(C(=O)OCc3oc(=O)oc3C)c2n1Cc1ccc(-c2ccccc2-c2noc(O)n2)cc1
inactive: [1] | [2] | [3] | [4] | [5]

CC1(C)CCC(C)(C)c2cc3c(cc21)Sc1ccccc1N=C3c1ccc(C(=O)O)cc1
inactive: [1] | [2] | [3] -6.28% | [4] -15.5% | [5] 3.93%

C/C1=C\C[C@H](O[C@@H]2O[C@H](CO)[C@@H](O)[C@H](O)[C@H]2O)/C(C)=C/[C@H]2OC(=O)[C@H](C)[C@@H]2CC1
inactive: [1] -3.83% | [2] | [3] | [4] 8.78% | [5]

O=C(/C=C/c1ccc(O)cc1)OC[C@H]1O[C@@H](OC(=O)/C=C/c2ccccc2)[C@H](O)[C@@H](O)[C@@H]1O
inactive: [1] | [2] | [3] | [4] -1.64% | [5]

CC(=O)OC[C@]1(O)[C@H]2[C@H](OC(=O)CC(C)C)OC=C(CO[C@@H]3O[C@H](CO)[C@@H](O)[C@H](O)[C@H]3O)[C@H]2C[C@@H]1O
inactive: [1] | [2] | [3] -3.61% | [4] | [5]

COc1cc(O[C@@H]2O[C@H](CO)[C@@H](O)[C@H](O)[C@H]2O)c(CCC(=O)OC[C@H]2O[C@@H](Oc3cc(OC)c(C4OC(=O)C(C)(O)C4O)cc3CCC(=O)O)[C@H](O)[C@@H](O)[C@@H]2O)cc1C1OC(=O)C(C)(O)C1O (stereo not given in full)
inactive: [1] 1.01% | [2] | [3] | [4] 9.44% | [5] -2.47%

C1CCN2CC3C[C@@H](CN4CCCC[C@@H]34)[C@H]2C1
inactive: [1] 3.38% | [2] | [3] | [4] 5.45% | [5] -1.12%

COc1cc(NC(=O)c2ccccn2)ccc1Cl
inactive: [1] 4.88% | [2] | [3] | [4] -6.58% | [5]

COc1ccc2c(c1O)OC[C@H]1c3ccc(O)cc3O[C@@H]21
inactive: [1] 2.17% | [2] | [3] | [4] | [5]

CC1(C)CC[C@]2(C(=O)O)CC[C@]3(C)C(=CCC4[C@@]5(C)C[C@H](O)[C@H](O[C@@H]6OC[C@H](O)[C@H](O)[C@H]6O)[C@@](C)(CO)C5CC[C@]43C)[C@@H]2C1 (stereo not given in full)
inactive: [1] | [2] | [3] | [4] | [5] 2.89%

COc1ccc(/C=C/C(=O)O[C@H]2[C@@H]3C=CO[C@@H](O[C@@H]4O[C@H](CO)[C@@H](O)[C@H](O)[C@H]4O)[C@@H]3[C@@]3(CO)O[C@@H]23)cc1O
inactive: [1] | [2] | [3] | [4] | [5] 2.14%

COc1ccc(C(O[C@@H]2O[C@H](CO)[C@@H](O)[C@H](O)[C@H]2O)C(CO)Oc2ccc(/C=C/CO)cc2OC)cc1O (stereo not given in full)
inactive: [1] | [2] | [3] | [4] | [5]

C=C1CC[C@@H]2[C@](C)(CO[C@@H]3O[C@H](CO)[C@@H](O)[C@H](O)[C@H]3O)CCC[C@@]2(C)[C@@H]1CCC1=CCOC1=O
inactive: [1] | [2] | [3] | [4] 2.64% | [5]
